# In the supplement of paper PMC3545927:
# The other results are listed elsewhere or left out. No count for the full screen is at hand.
# B1: HC274 (peptide)
# chain: CAVPCVREGNAGNASASA
# B2: FS-1742 (peptide)
# chain: CARLPRDCTRAGNASASA
# B3: FS-2571 (peptide)
# chain: CARLPRATGNAGNASASA
# B4: FS-2994 (peptide)
# chain: CARLRRMNGNAGNASASA
# B5: FS-2985 (peptide)
# chain: CARLARTCGRAGNASASA
# B6: HC241 (peptide)
# chain: CAGVNYATGNAGNASASA
# B7: HC2428 (peptide)
# chain: CAWREVPCHRAGNASASA
# B8: HC114 (peptide)
# chain: CAVVCCCMSYAGNASASA
# B9: HC951 (peptide)
# chain: CAENLPYLVAAGNASASA
# B10: FS-2970 (peptide)
# chain: CARKRRAAIPAGNASASA
# B11: FS-2699 (peptide)
# chain: CARKRRHHKEAGNASASA
# B12: FS-2697 (peptide)
# chain: CARKRKKKEEAGNASASA
# B13: FS-1732 (peptide)
# chain: CARKNRSRIPAGNASASA
# B14: FS-2566 (peptide)
# chain: CARKRRGYSEAGNASASA
# B15: FS-2349 (peptide)
# chain: CARKRRMQEEAGNASASA
# B16: HC803 (peptide)
# chain: CAITTGSPITAGNASASA
# B17: HC237 (peptide)
# chain: CAHGVRVLEDAGNASASA
# B18: HC1845 (peptide)
# chain: CATLPCSGSWAGNASASA
# B19: HC1121 (peptide)
# chain: CAAFASRGNHAGNASASA
# B20: FS-1906 (peptide)
# chain: CARKRRHAKPAGNASASA
# B21: HC1123 (peptide)
# chain: CARGNHVSPTAGNASASA
# B22: HC2414 (peptide)
# chain: CAEVPCHRPKAGNASASA
# B23: HC2082 (peptide)
# chain: CAVVCCSMQYAGNASASA
# B24: HC814 (peptide)
# chain: CAGGAYDIIIAGNASASA
# B25: FS-1524 (peptide)
# chain: CAGAQRRRRAAGNASASA
# B26: FS-996 (peptide)
# chain: CAGERRRRRAAGNASASA
# B27: FS-907 (peptide)
# chain: CAHHQRRRRAAGNASASA
# B28: FS-1041 (peptide)
# chain: CAPAPPRRRAAGNASASA
# B29: EK5 (peptide)
# chain: CAGERGFFYTAGNASASA
# B30: NE4 (peptide)
# chain: CAGAGAGAGAAGNASASA
# Target: furin, P09958
# Test: furin cleavage Z-score vs untreated control; higher = more cleavage, active = 3.5 or more, inactive = 1 or less, 8 variable residues between constant flanks
# How it was run: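 Reactions of 0.01 ml ran for 7.5, 15 or 30 min in 50 mM HEPES pH 7.5 with CaCl2 and NaCl, at 1:10 enzyme:substrate. In them, purified furin acted on bead-held 8-mer peptides fused to a cDNA oligonucleotide. The cleavage Z-score was obtained by lowess-adjusting log sequencing counts of released DNA against furin-free reactions and scaling by median absolute deviation.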
# Chain of furin, P09958 (P09958 whole entry): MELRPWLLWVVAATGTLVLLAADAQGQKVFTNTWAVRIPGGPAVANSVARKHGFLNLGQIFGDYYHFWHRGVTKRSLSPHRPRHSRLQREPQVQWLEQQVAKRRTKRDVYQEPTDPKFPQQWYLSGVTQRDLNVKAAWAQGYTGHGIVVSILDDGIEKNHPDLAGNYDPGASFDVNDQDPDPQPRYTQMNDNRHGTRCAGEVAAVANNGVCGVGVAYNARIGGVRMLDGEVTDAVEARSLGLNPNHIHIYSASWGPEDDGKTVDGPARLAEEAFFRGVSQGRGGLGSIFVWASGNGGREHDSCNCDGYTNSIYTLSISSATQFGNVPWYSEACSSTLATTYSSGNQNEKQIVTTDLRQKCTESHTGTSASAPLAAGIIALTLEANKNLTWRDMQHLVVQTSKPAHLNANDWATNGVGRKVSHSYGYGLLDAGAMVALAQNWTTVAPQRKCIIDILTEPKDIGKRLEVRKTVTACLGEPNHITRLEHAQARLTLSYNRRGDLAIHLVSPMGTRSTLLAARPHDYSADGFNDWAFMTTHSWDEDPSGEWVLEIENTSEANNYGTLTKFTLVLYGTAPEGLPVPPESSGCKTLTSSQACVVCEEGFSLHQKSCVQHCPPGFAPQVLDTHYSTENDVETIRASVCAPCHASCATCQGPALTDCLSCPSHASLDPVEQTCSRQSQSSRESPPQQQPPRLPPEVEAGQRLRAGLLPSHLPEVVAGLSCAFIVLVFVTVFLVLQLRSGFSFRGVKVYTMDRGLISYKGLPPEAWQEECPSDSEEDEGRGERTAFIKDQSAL
Sequence,furin cleavage Z-score (7.5 min),furin cleavage Z-score (15 min),furin cleavage Z-score (30 min)
B1,-0.737 (inactive),-0.519 (inactive),-1.84 (inactive)
B2,5.34 (active),4.96 (active),5.25 (active)
B3,5 (active),5.67 (active),4.58 (active)
B4,-0.28 (inactive),-1.18 (inactive),-0.557 (inactive)
B5,-1.25 (inactive),0.197 (inactive),-0.432 (inactive)
B6,1.48,0.396 (inactive),-0.36 (inactive)
B7,0.368 (inactive),0.114 (inactive),0.301 (inactive)
B8,-0.592 (inactive),-1.78 (inactive),-0.879 (inactive)
B9,0.645 (inactive),-0.626 (inactive),-0.719 (inactive)
B10,8.75 (active),10.1 (active),9.65 (active)
B11,2.57,3.84 (active),4.3 (active)
B12,0.247 (inactive),-0.542 (inactive),0.0983 (inactive)
B13,0.169 (inactive),-0.807 (inactive),1.17
B14,2.94,5.38 (active),4.72 (active)
B15,1.31,4.08 (active),2.78
B16,-2.76 (inactive),0.166 (inactive),-2.04 (inactive)
B17,-1.85 (inactive),0.0719 (inactive),-1.67 (inactive)
B18,-0.596 (inactive),-0.261 (inactive),-1.28 (inactive)
B19,-0.112 (inactive),-1.64 (inactive),-2.06 (inactive)
B20,10.5 (active),11.1 (active),8.48 (active)
B21,1.1,1.54,0.545 (inactive)
B22,-1.63 (inactive),0.536 (inactive),-0.415 (inactive)
B23,1.92,0.703 (inactive),0.648 (inactive)
B24,-2.09 (inactive),-0.697 (inactive),-1.96 (inactive)
B25,6.18 (active),4.18 (active),4.18 (active)
B26,8.97 (active),8.15 (active),6.93 (active)
B27,7.96 (active),6.66 (active),6.29 (active)
B28,-0.128 (inactive),0.595 (inactive),-0.381 (inactive)
B29,-1.92 (inactive),-1.21 (inactive),-0.932 (inactive)
B30,-0.934 (inactive),-0.739 (inactive),-0.847 (inactive)
